From PubChem BioAssay
An excerpt weighted towards active compounds, which were near 12% of everything screened.
HP1b chromo inh: inhibitors of HP1-beta chromodomain binding to methylated histone tails. P83916. AlphaScreen HP1-beta / biotin-H3K9me3 peptide binding. Potency, µM (highest dose often 114 µM), without a hit: top-dose activity change, negative = inhibition, hits mostly inhibitors. actives 0.56% (n = 390,000); note: nearly all actives have a fitted effect of over 70% in size
Target sequence (P83916 whole entry, looked up): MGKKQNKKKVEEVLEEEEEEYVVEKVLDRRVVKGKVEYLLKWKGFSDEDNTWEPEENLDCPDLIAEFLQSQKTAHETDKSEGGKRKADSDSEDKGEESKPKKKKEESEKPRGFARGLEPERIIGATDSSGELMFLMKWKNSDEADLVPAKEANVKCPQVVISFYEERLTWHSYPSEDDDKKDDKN
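HP1-beta protein (50 nM final) preincubated 30 min at room temperature with biotinylated H3(1-18)K9me3 peptide (50 nM) in PBS pH 7.4, 0.01% Tween-20, then compound added for 30 min. AlphaScreen streptavidin donor/nickel chelate acceptor beads (10 ug/mL final), 30 min dark, luminescence read.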
JMJD2A Tudor inh: JMJD2A Tudor domain (human) inhibition; O75164; AlphaScreen JMJD2A-Tudor / H3K4me3 peptide binding; Potency, µM (series often up to 114 µM), without a hit: at the top dose activity change, negative = inhibition, usual class: inhibitors; actives 4.4% (n = 390,000); note: % is set by controls: 0 for no effect and ±100 for the full control effect; nearly all actives have a fitted effect of over 50% in size
PLK1 PBD inh: inhibitors of human PLK1 polo-box domain binding | Potency, µM, for inactives: max response, negative = inhibition, usual class: inhibitors | P53350 | Plk1 PBD binding of FITC phosphopeptide, fluorescence polarization | actives 2.8% (n = 360,000); note: series mostly up to about 57 µM; % is set by controls: 0 for no effect and ±100 for the full control effect; nearly all actives have a fitted effect of over 65% in size
G9a inh: blocks human histone lysine methyltransferase G9a | Q96KQ7 | G9a H3K9 monomethylation, AlphaScreen, 2 h | Potency, µM (series often up to 102 µM), inactives show at the top dose activity, negative = inhibition, actives largely listed as inhibitors | actives 8.8% (n = 350,000) | AID 504332; note: % is set by controls: 0 for no effect and ±100 for the full control effect; nearly all actives have a fitted effect of over 75% in size
Target sequence (Q96KQ7 913-1193 limits assumed): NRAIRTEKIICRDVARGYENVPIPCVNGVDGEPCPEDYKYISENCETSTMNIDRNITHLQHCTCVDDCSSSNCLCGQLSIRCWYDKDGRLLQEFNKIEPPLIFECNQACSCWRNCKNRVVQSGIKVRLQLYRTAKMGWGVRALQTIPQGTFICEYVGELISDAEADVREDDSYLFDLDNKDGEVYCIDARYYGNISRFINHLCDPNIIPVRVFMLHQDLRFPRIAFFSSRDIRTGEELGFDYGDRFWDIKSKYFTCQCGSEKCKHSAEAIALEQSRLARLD
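AlphaScreen detection with an anti-monomethyl H3K9 antibody quantified product after a 2 h room-temperature reaction containing 500 nM biotinylated H3K9 peptide, 20 µM SAM and 20 nM enzyme, which had been preincubated 15 min with compound.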
BAZ2B block: inhibitors of human BAZ2B bromodomain. Q9UIF8. AlphaScreen BAZ2B-H3K14Ac peptide displacement. Potency, µM (top dose mostly 114 µM), inactives show at the highest dose activity change, negative = inhibition, hits mostly inhibitors. actives 4.4% (n = 360,000). AID 504333; note: % is set by controls: 0 for no effect and ±100 for the full control effect; nearly all actives have a fitted effect of over 60% in size
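AlphaScreen luminescence quantifies BAZ2B engagement of H3K14Ac peptide; the protein and biotinylated peptide are both at 50 nM final, buffer PBS pH 7.4 with 0.01% Tween-20, all steps at room temperature.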
Sfp inh: blocks B. subtilis Sfp PPTase activity. Q9F4F7. Biochemical Sfp PPTase activity, qHTS. Potency, µM, for inactives: largest response in the series, negative = inhibition, hits mostly inhibitors. actives 3.5% (n = 310,000). AID 1490;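 note: the enzyme is Sfp with the accession as filed and its product quenches rhodamine fluorescence; 0% = enzyme reaction without inhibitor and -100% = no enzyme wells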
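Sfp 15 nM + cpd, 15 min RT; start w/ rhodamine-CoA 5 uM, BHQ-2-YbbR 12.5 uM (final); 50 mM Hepes pH 7.6, 10 mM MgCl2, 0.01% NP-40, 0.01% BSA; read 525/598 nm at 0 and 30 min.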
Numbers without * were called inactive; ? = inconclusive; . = no result given; [ ] = dose if it differs, or a comment. Calls come from the whole dose curve; as a rule, active = well fitted curve in the direction sought with a large enough effect; inconclusive = small, poorly fitted or top-dose-only effect, or another doubt; inactive = no such curve, though single readings can be large; an effect the other way counts as inactive or inconclusive. Potency is the fitted concentration of half-maximal effect.

SMILES	HP1b chromo inh	JMJD2A Tudor inh	PLK1 PBD inh	G9a inh	BAZ2B block	Sfp inh
O=C(Nc1ccc(C(=O)O)cc1)/C(=C\c1ccco1)NC(=O)c1ccc(Br)cc1	.	.	-3%	.	.	.
Cc1ccc2c(c1)CC(C)N2S(=O)(=O)c1nnc(NC(=O)c2ccccc2F)s1 (stereo not given)	-28%	-31%	.	-31%[59 µM]	?	.
CCn1c(-c2ccco2)n[nH]c1=S	-22%	-2%[11.4 µM]	-28%	3.5µM*	3%	-13%
CCOC(=O)c1sc(NC(=O)/C=C/c2cnn(CC)c2C)c(C(=O)OCC)c1C	-13%	-12%	13µM*	?	6%	25µM*
CCNc1nc(NCC)n2c(SCC(=O)Nc3ccccc3F)nnc2n1	-14%	-11%	12µM*	-13%[0.501 µM]	8%	.
O=C(O)/C=C/c1ccc2c(-c3ccccc3)onc2c1	6%	-13%	-8%	?	-18%	?
CC(C)(C)c1ccc(C2=NC(=O)C(CC(=O)O)S2)cc1 (stereo not given)	-5%	-22%	27µM*	50µM*	?	50µM*
O=C(c1ccco1)N1CCN(Cc2cccc3ccccc23)CC1	22µM*	22µM*	-11%	14µM*	20µM*	?
NC(=O)COc1c(-c2ccco2)oc2ccccc2c1=O	9%	-14%	-8%	-50%	-6%	89µM*
Cn1cccc1/C=N/n1cnnc1	22%	-27%	-6%	?	79µM*	-6%
Cc1ccc(OCCCNCCO)c(Br)c1	36%	-7%	-3%	-33%[59 µM]	0%	19%
Cc1c(C(=O)N2CC(C)OC(C)C2)[nH]c2ccc(Br)cc12 (stereo not given)	-1%	-27%	-5%	-9%	-25%	13%
Cc1ccc(S(=O)(=O)N2CCOCC2)cc1-c1n[nH]c(=S)n1-c1ccccc1	37%	6.3µM*	-6%	-8%[12.7 µM]	10%	.
O=C(Nc1cccc(F)c1)C1CC(=O)N(c2ccc(Br)cc2)C1 (stereo not given)	8%	-19%[11.4 µM]	30µM*	-38%	-1%	6%
O=C(NC1CC(=O)N(c2ccc(Cl)cc2)C1)c1cc2ccccc2o1 (stereo not given)	-5%	-6%	.	3%[59 µM]	-1%	.
C[Si](C)(C)C#Cc1ccccc1NC(=S)Nc1ccccc1	.	.	.	.	.	79µM*
CC(C)c1ccc(NC(=O)C2CCCN(S(=O)(=O)c3cccc4cccnc34)C2)cc1 (stereo not given)	31%	-6%	.	1%[59 µM]	2%	.
S=c1[nH]nc(-c2ccccn2)n1/N=C/c1cccs1	19%	3.5µM*	-10%	3.2µM*	8.9µM*	-16%
COCCn1c(SCC(=O)c2ccccc2)nc2ccccc2c1=O	-6%	3%	-22%	-7%	5%	-10%
COc1cccc2c(N/N=C/c3ccc(O)c(O)c3)cc(C)nc12	57%	?	-4%	35µM*	?	-26%
COc1ccc(/C=N/NC(=O)C2c3ccccc3Oc3ccccc32)c(OC)c1	24%	13%	-1%	9%[59 µM]	0%	19%
COc1cccc(CNC(=O)Cn2ccc3cc(S(=O)(=O)N4CCC(C)CC4)ccc32)c1	15%	?	9.5µM*	12%	-9%[57.1 µM]	3%
CCOc1ccc(CC(=N)C2=C(O)CC(C)(C)CC2=O)cc1OCC	34%	9%	-1%	13%[59 µM]	6%	4%
O=C(c1ccc(Cl)cc1)N1CCCCC1CCN1CCOCC1 (stereo not given)	21%	-11%	.	-46%[59 µM]	-6%	.
CNc1nc(N/N=C/c2ccc([N+](=O)[O-])cc2)nc(Nc2ccccc2)n1	?	?	27µM*	11%[59 µM]	?	2%
SMILES	HP1b chromo inh	JMJD2A Tudor inh	PLK1 PBD inh	G9a inh	BAZ2B block	Sfp inh
CCCCN1C=CC(=C2C(=O)c3ccccc3C2=O)C=C1	41%	-4%	3%	50µM*	22%	20%
COC(=O)C(NNc1ccccc1C)(NC(=O)c1ccc(F)cc1)C(F)(F)F (stereo not given)	?	?	27µM*	3.2µM*	-6%	10%
CCCN1CCN(CCCNC(=O)c2ccc(CS(=O)c3ccc(OC)cc3)o2)CC1 (stereo not given)	32%	1%	-19%	40%	-1%	16%
O=C(Cc1cccs1)N/N=C\c1ccc([N+](=O)[O-])s1	6%	-28%	3%	-31%	?	?
CC[N+](CC)(CC)CCCCOc1ccc2c(c1)C(=O)c1cc(OCCCC[N+](CC)(CC)CC)ccc1-2	-6%	35µM*	-3%	?	-33%	-13%
CCCCn1nnc(NC(=S)NC(=O)c2ccc(-c3cccc(Cl)c3Cl)o2)n1	-24%	?	?	45µM*	-8%	?
COc1ccc(C(C)=O)cc1CSc1nncn1-c1ccccc1	28%	-2%	3%	2%[59 µM]	4%	5%
C/C=C/C(=O)OCC(=O)Nc1ccc(OC)c(OC)c1	30%	9%	1%	-28%	50µM*	1%
CC(C)(C)NC(=O)NC(=O)CN1CCN(c2ccccc2O)CC1	6%	-5%	-15%	-9%	-36%	18%
CC(=O)Nc1cccc(C(=O)/C=C/c2ccco2)c1	6%	-12%	-22%	14µM*	-2%	14µM*
CC(=O)Nc1ccc(S(=O)(=O)NNC(=O)c2cccc([N+](=O)[O-])c2)cc1	16%	-13%	-13%	?	-5%	-11%
COc1ccc(NC(=O)c2c(N)no[n+]2[O-])cc1	28%	-17%	-12%	7%	-3%	7%
CCN(Cc1ccccc1)C(=O)CSc1nc(C)cc(C)c1C#N	9%	?	21µM*	17%	5%	-4%
O=C(NCC(=O)N1CCN(c2ccccc2)CC1)c1cccs1	28%	-7%	3%	.	-9%	24%
CCN(CC)C(=O)C1CCCN(C/C=C/c2ccccc2[N+](=O)[O-])C1 (stereo not given)	?	3.2µM*	-2%	35µM*	?	-9%
CCOC(=O)CNC(c1ccccc1)c1cc(Br)ccc1NC(=O)CCN1CCOCC1 (stereo not given)	2%	-28%	?	?	0%	16µM*
CCN(CC)CCN1C(=O)C(O)=C(C(=O)c2ccco2)C1c1ccccn1 (stereo not given)	46%	89µM*	-24%	11µM*	?	-25%
Cc1[nH][nH]c(=O)c1C=Nc1ccc(C(F)(F)F)cc1	34%	-4%	-6%	-29%	-17%	3%
CCc1ccc2oc(C(=O)NC3CCS(=O)(=O)C3)cc(=O)c2c1 (stereo not given)	34%	-11%	-4%	14%	-35%	17%
